Assay results taken from PubChem BioAssay AID624304 (Sanford-Burnham Center for Chemical Genomics, 2012).
The whole screen tested about 360,000 compounds, of which about 1,800 (0.5%) were called active. The sample holds actives, similar compounds and a random draw of the others, so the mix is not that of the screen. Values without a mark were called inactive.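 Rule for the calls: active = interference check ratio from 0.5 to 1.5 plus GFP to RFP signal ratio inhibition reaching or exceeding a fixed threshold (cut at about 30% in these data, passing the limit was not always enough); inactive = the rest.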

Experiment: suppressors of acrylamide-induced Pgst-4::GFP reporter in worms, primary screen, SKN-1 inhibitor project, whole organism, uHTS, GFP/RFP fluorescence ratio, strain VP596 (AID 624304)
Details: C. elegans VP596 Pgst-4::GFP/RFP ratio, 24 h, at 21.8 µM, hits give high values

SMILES | inhibition
CC(C)(CNCC(O)c1ccccc1)N1CCOCC1 (stereo unspecified) | -7.82%
COc1ccccc1OCC(=O)OCn1c(SC)nnc(C)c1=O | 5.86%
CN1CCN(c2ccccc2NC(=O)COc2ccc(C3CCCCC3)cc2)CC1 | -4.71%
CCN(CC)P(=O)(/C(Cl)=C\Nc1c(C)n(C)n(-c2ccccc2)c1=O)N(CC)CC | 38.6% (active)
O=C(NCCCn1ccnc1)C(=O)NCC1OCCN1S(=O)(=O)c1cc(F)ccc1F (stereo unspecified) | -7.89%
COc1cc2c(C(=O)N3CCN(C)CC3)c(CSc3ccccc3)n(C)c2cc1Br | -4.81%
CCCC(=O)N1CCC1(C)C(=O)NCc1ccc(C(C)C)cc1 (stereo unspecified) | 14.8%
COC(=O)c1ccccc1N=NNc1ccc([N+](=O)[O-])cc1 | 20.6%
Cc1cc(C)c2cc(C#N)c(N3CCNCC3)nc2c1 | 5.2%
COCCNC(=O)CN(C(=O)CCC(=O)Nc1cc(C)on1)c1ccc(C)cc1C | -14.7%
O=C(CSc1c2c(nc3ccc(Cl)cc13)CCCC2)NCc1ccco1 | 82.7% (active)
O=C(NC1CCCC1)c1cc(-c2ccccc2)on1 | 37.3% (active)
COc1cc2ccccc2cc1C(=O)Nc1ccncc1 | 36.2% (active)
Cc1c(NC(=S)Nc2ccccc2)c(=O)n(-c2ccccc2)n1C | 13.7%
CN1CCN(S(=O)(=O)c2ccc(N3CCN(c4ccccc4O)CC3)c([N+](=O)[O-])c2)CC1 | -7.8%
CC(NC(=O)c1ccco1)C(=O)Nc1nc(-c2ccccn2)cs1 (stereo unspecified) | -5.6%
N#CC1=C(N)Oc2c(sc3ccccc23)C1c1ccco1 (stereo unspecified) | 35% (active)
CCCCC(CC)C(=O)Nc1ccc(Cl)cn1 (stereo unspecified) | -11.4%
Cc1ccc(N/C(N)=N/c2nc(C(F)(F)F)cc(C(F)(F)F)n2)cc1 | 2.4%
COc1ccc(-n2nc(C(=O)Nc3cc(OC)c(OC)c(OC)c3)c3ccccc3c2=O)c(OC)c1 | 6.93%
COc1ccc(-c2csc(Nc3ccccn3)n2)cc1 | 40% (active)
Cc1nn(CC2CC2)c(=O)n1N(C)c1ncc(C(F)(F)F)cc1Cl | 3.57%
Cc1nc2cc(NC(=O)CSc3nc4c(C)cccc4cc3C#N)ccc2s1 | -3.68%
Clc1ccc(Nc2ccc3ccccc3n2)cc1 | 47.2% (active)

SMILES | inhibition
CCCCNC(=O)CSc1nc2ccc(NC(=O)CSc3nnc(COc4ccccc4C)n3C)cc2s1 | 39.2% (active)
CCOc1cc(CO)ccc1OCC(=O)N1CCCCC1 | 7.04%
Clc1ccc(COn2c(-c3ccc(Cl)cc3Cl)nc3ncccc32)cc1 | 28.6%
CC/C(=N/Nc1ccccc1)c1cnnc(SC)n1 | 10.2%
CC1=NNC(=O)C1Cc1c(Cl)cccc1Cl (stereo unspecified) | -3.65%
CCc1ccc2oc(-c3ccc(N)cc3)nc2c1 | 39.8% (active)
O=C(NCc1cccnc1)c1nc(-c2cccs2)no1 | 7.29%
O=C(CSc1nnnn1-c1ccccc1)NCc1ccco1 | -15%
Cc1cc(N)n(-c2ccc(S(=O)(=O)N3CCCC3)cc2[N+](=O)[O-])n1 | -11.2%
Cc1ccc(OCCNC(=O)CNC(=O)c2ccc(C)c(C)c2)cc1 | 5.58%
O=C(CCS(=O)(=O)c1cccc2nsnc12)N1CCN(c2ccccc2F)CC1 | 47.3% (active)
CCS(=O)(=O)c1ccc(-c2cccc(NC(=O)c3ccc(Br)o3)c2)nn1 | 19.3%
COC(=O)c1ccc(N(CC(=O)NC2CCCC2)C(=O)CNC(=O)c2ccco2)cc1 | 13.4%
COc1ccc(C(=O)NC(=S)Nc2ccccc2N2CCN(S(C)(=O)=O)CC2)cc1OC | 41% (active)
Brc1ccc(-c2nnc(-c3ccccc3)o2)o1 | 47.1% (active)
CCOC(=O)c1cc(C)nc(S(C)(=O)=O)c1C#N | 13.5%
COc1ccc(N2C(=O)C(CC(=O)Nc3ccc(F)cc3)N(CCc3cccs3)C2=O)cc1 (stereo unspecified) | -3.33%
COc1cccc(OC)c1C(=O)Nc1ccc(Cc2ccncc2)cc1 | -3.1%
CCCSC(=S)NC1CCS(=O)(=O)C1 (stereo unspecified) | 10.7%
O=C(NC(=S)Nc1ccc(Cl)c(C(=O)O)c1)c1cncc(Br)c1 | -0.232%
CC1CN(c2cc(=O)n(-c3cccc(Br)c3)c(=O)[nH]2)CC(C)O1 (stereo unspecified) | 5.49%
c1ccc(Nc2nc(-c3ccncc3)cs2)nc1 | 38.3% (active)
O=Cc1c(Cl)cccc1Cl | 2.42%
C=C(C)c1cccc(C(C)(C)NC(=O)N2CCN(c3ncccn3)CC2)c1 | 36.7% (active)

SMILES | inhibition
CC(O)c1nc2c(c(=O)n(C)c(=O)n2C)n1C (stereo unspecified) | 1.19%
COCCNC(=O)c1ccc(-n2c(SCc3cccnc3)nc3ccccc3c2=O)cc1 | 7.94%
N#C/C(=C/c1ccc(Cl)cc1)NC(=O)c1ccccc1 | -13.8%
CCOC(=O)c1cccc(NC(=O)C2CCN(c3ncnc4c3nc3n4CCCCC3)CC2)c1 | -10.7%
OC(c1nnc(-c2ccccc2)o1)c1cccs1 (stereo unspecified) | -9.63%
CN(C)/C=N/c1cc(=O)n(C)c(=O)n1CC1CC1 | 8.63%
COC(=O)c1ccc(COC(=O)c2c(C)nn(Cc3ccccc3Cl)c2Cl)o1 | -0.292%
CNC(=O)/C(C#N)=C/c1c(F)cccc1Cl | 14.6%
CCn1nccc1C(=O)Nc1ccc(Cl)c(Cl)c1 | 44.5% (active)
O=C(O)CCCN1C(=O)C2C3c4ccccc4C(c4ccccc43)[C@@H]2C1=O (stereo partly specified) | -5.65%
O=C1CC2(CCN(C(=O)COc3ccc(F)cc3)CC2)Oc2ccccc21 | -3.05%
Brc1ccc2nc(N3CCCC3)sc2c1 | 52% (active)
COc1ccc(C(O)c2nc(-c3ccc(OC)nc3)cs2)cc1 (stereo unspecified) | -3.44%
C[C@H](OC(=O)n1ccnc1)[C@@H]1O[C@@]2(C)CCC[C@@H]1O2 | 13.4%
COC(=O)c1ccc(C2NC(=O)NC(C)=C2C(=O)N(C)C)cc1 (stereo unspecified) | 0.51%
CC1(C)N=C(N)NC(Nc2ccc(Cl)cc2)=N1 | 9.6%
CC(=O)Oc1ccc(C(=O)Nc2nccs2)cc1 | 3.06%
CC(=O)Nc1cnc(-c2ccc(O)cc2C)cn1 | -1.38%
Cc1oc(-c2cccc(Cl)c2)[n+]([O-])c1C | 20.3%
C=C(C)c1cccc(C(C)(C)NC(=O)NC2CCCC2)c1 | -1.51%
CCOC(=O)C1=C(C)NC2=C(C(=O)CC(C)(C)C2)C1c1ccsc1 (stereo unspecified) | 1.51%
COc1cccc(-c2cc3nc(NCc4ccccc4OC)n(C)c(=O)c3s2)c1 | -2.32%
Cc1[nH]c(C)c(S(=O)(=O)N2CCN(c3cccc(C(F)(F)F)c3)CC2)c1C(=O)N1CCCC1 | 16.8%
CCOc1cc2[nH]c(=O)n(CCC(=O)NCc3ccc(OC)cc3)c(=O)c2cc1OCC | -1.79%

SMILES | inhibition
CCOC(=O)[C@]12CCCC=C1N(CCC1=CCCCC1)C(=O)[C@H](CC(=O)N1CCOCC1)C2 | 6.43%
Cc1cccc(-c2nc3c(c(SCC(=O)N4CCOCC4)n2)CCCC3)c1 | 37.9% (active)
O=C(C1CCN(S(=O)(=O)c2cnc[nH]2)CC1)N1CCN(Cc2ccc3c(c2)OCO3)CC1 | 17.4%
Cc1ccc(F)cc1NC(=O)Cc1nn(C)c(=O)c2ccccc12 | 35.7% (active)
COc1ccc(CCc2nc(-c3cccs3)no2)cc1 | -7.8%
CN(Cc1ccccc1F)c1cc2c(c3c1ccn3C)C1CCC2O1 (stereo unspecified) | 6.79%
COC(=O)CCCC1=CC2=C(c3ccccc3)C(=O)C(C)(OC(=O)C3CCCC3)C(=O)C2=CN1c1ccc(OC)cc1 (stereo unspecified) | -4%
CCC(C(=O)NCc1ccccc1)n1c(Cc2cc(F)cc(F)c2)nc2ccccc21 (stereo unspecified) | -5.9%
CC1CCN(c2oc(-c3ccccc3F)nc2C#N)CC1 | 35.4% (active)
Cn1nc(C(C)(C)C)c([N+](=O)[O-])c1C(N)=O | 11.7%
CCNc1nc(NC(C)C)nc(N2CC(=O)N(CC(=O)OCC)C2=N)n1 | 3.01%
CCOC(=O)/C=C/c1ccc(C(F)(F)F)cc1S(=O)(=O)NC(C)(C)C | 3.66%
O=S(=O)(NC1CC2CCC1C2)c1ccc(Cl)cc1 (stereo unspecified) | 8.97%
COc1cc(OC)cc(C(=O)OCC(=O)Nc2sccc2C(N)=O)c1 | 0.966%
COc1ccc2nc(NC(=O)c3ccc(Br)s3)sc2c1 | 38.2% (active)
C[C@H]1CN([C@@H](C)CO)C(=O)CCCn2cc(nn2)CO[C@@H]1CN(C)C(=O)Nc1ccccc1 | 1.2%
COc1ccc(-c2nc(CS(=O)CC(=O)NCc3cccnc3)c(C)o2)cc1OC (stereo unspecified) | 0.495%
Cc1nnsc1C(=O)N/N=C/c1cccc(C(F)(F)F)c1 | 6.82%
NC(=O)C1CCN(C(=O)c2ccc(C(F)(F)F)cc2)CC1 | 1.88%
CCOC(=O)C1CCCN(C(=O)COc2ccc(N(C)S(=O)(=O)c3ccc(C)cc3)cc2)C1 (stereo unspecified) | -2.11%
CCOc1cc(C)ccc1OCc1nnc(SCC(=O)Nc2cccc(C(=O)O)c2)n1-c1ccccc1 | -9.28%
O=C(Nc1ccc(Cl)cn1)c1ccccc1-c1ccccc1 | 19.1%
Cc1cc2c(=O)n(CC(=O)NCC(=O)Nc3ccc(C(C)C)cc3)cnc2s1 | -0.0427%
O=C(O)c1cccc2c1C(=O)N(C1CCCC1)C2 | -4.43%
